Results on 10 compounds are retold here after PubChem BioAssay (NCI).

Each structure is given as a SMILES string. The panel holds about 79,000 compounds, 15% with a hit somewhere; the sample as a whole holds those more often. A number with no mark means an inactive call. Activity calls are given as the source filed them. Rule as the data show it: active = growth inhibition above about 70%; inactive = the rest.

Assay [1] can be described thus: NCI Yeast Anticancer Drug Screen. Data for the rad50 strain (AID 155).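 Also: 0% = growth of vehicle-only cultures of the same strain.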 The following applies: S. cerevisiae rad50 strain growth inhibition, hits give high values. The gist of the method: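 Readout: growth inhibition relative to vehicle-treated cultures. Compound exposure was carried out in a genetically defined yeast strain deficient in DNA damage repair.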
Assay [2] can be described thus: NCI Yeast Anticancer Drug Screen. Data for the mec2-1 strain (AID 157). The following applies: S. cerevisiae mec2-1 strain, hits give high values. The gist of the method: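 Vehicle-treated cultures served as reference for growth inhibition of compound-exposed mec2-1 yeast.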
Assay [3] in a line: NCI Yeast Anticancer Drug Screen. Data for the sgs1 mgt1 strain (AID 161).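 Also: 0% = growth of cultures given vehicle only.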 To be noted: S. cerevisiae sgs1 mgt1 strain, hits give high values. The gist of the method: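 Genetically altered yeast, compound exposure, growth inhibition relative to vehicle.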
Assay [4] is described as follows: NCI Yeast Anticancer Drug Screen. Data for the cln2 rad14 strain (AID 165).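 Also: 0% = growth equal to vehicle treated cultures.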 To be noted: S. cerevisiae cln2 rad14 strain, hits give high values. In a few lines: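 Each compound was tested on cln2 rad14 yeast. Inhibition of growth was calculated against vehicle-exposed controls.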
Assay [5] in a line: NCI Yeast Anticancer Drug Screen. Data for the bub3 strain (AID 167). To be noted: S. cerevisiae bub3 mutant strain, hits give high values. The gist of the method: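 Readout: yeast growth inhibition, expressed relative to vehicle-only wells. The test organism is a mutant strain from a panel with lesions in DNA repair or checkpoint genes.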
The nature of assay [6]: NCI Yeast Anticancer Drug Screen. Data for the mlh1 rad18 strain (AID 175). To be noted: S. cerevisiae mlh1 rad18 strain growth inhibition, hits give high values. The gist of the method: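 Vehicle-treated cultures served as the reference for growth inhibition in a yeast strain carrying DNA damage repair alterations exposed to each compound.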
[7] abbreviates: at 5.0 µM (retest, dose inferred, filed as 0.5).
Where [8] appears, read: at 50.0 µM (retest, dose inferred, filed as 5.0).

As for `CCOP(=O)(OCC)/C(=C\NC(=S)N=Nc1c(O)[nH]c2ccccc12)C(=O)OC`, the growth inhibition was 29% in assay [1] (setting [7]); 81% (active) in assay [1] (setting [8]); 19.6% in assay [1] (at 50.0 µM); 4% in assay [2] (setting [7]); 89% (active) in assay [2] (setting [8]); 11.2% in assay [2] (at 50.0 µM). Moreover, the growth inhibition in assay [3] (setting [7]) is 6%; in assay [3] (setting [8]) it was 83% (active); in assay [3] (at 50.0 µM), 7.85%; in assay [4] (setting [7]), 2%; in assay [4] (setting [8]), 67%; in assay [4] (at 50.0 µM) it was 46.1%. Besides, the growth inhibition in assay [5] (setting [7]) is -8%; in assay [5] (setting [8]), 62%; in assay [5] (at 50.0 µM), 13.8%; in assay [6] (setting [7]) it was 5%; in assay [6] (setting [8]), 84% (active); in assay [6] (at 50.0 µM), 14.6%.

As for `CC(=O)O[C@H]1CC[C@H]2[C@@H]3CCc4cc(O)c(I)cc4[C@H]3CC[C@]12C`, the growth inhibition in assay [1] (setting [7]) is 12%; in assay [1] (setting [8]), 84% (active); in assay [1] (at 50.0 µM), 51.3%; in assay [2] (setting [7]), 0%; in assay [2] (setting [8]), 58%; in assay [2] (at 50.0 µM), 43.8%. In addition, the growth inhibition in assay [3] (setting [7]) is 23%; in assay [3] (setting [8]), 93% (active); in assay [3] (at 50.0 µM), 72.4% (active); in assay [4] (setting [7]) it was 21%; in assay [4] (setting [8]) it was 75% (active); in assay [4] (at 50.0 µM), 45%. In addition, the growth inhibition is 20% in assay [5] (setting [7]); 82% (active) in assay [5] (setting [8]); 47.5% in assay [5] (at 50.0 µM); 6% in assay [6] (setting [7]); 80% (active) in assay [6] (setting [8]); 63.4% in assay [6] (at 50.0 µM).

Take `C/C(=N\NC(=S)N(C)C1CCCCC1)c1ccc2ccccc2n1`: the growth inhibition in assay [1] (setting [7]) is 18%; in assay [1] (setting [8]) it was 88% (active); in assay [1] (at 50.0 µM), 83.2% (active); in assay [2] (setting [7]), 28%; in assay [2] (setting [8]), 97% (active); in assay [2] (at 50.0 µM) it was 80.2% (active). The growth inhibition was 28% in assay [3] (setting [7]); 93% (active) in assay [3] (setting [8]); 81.8% (active) in assay [3] (at 50.0 µM); 33% in assay [4] (setting [7]); 88% (active) in assay [4] (setting [8]); 84% (active) in assay [4] (at 50.0 µM). Moreover, the growth inhibition is 33% in assay [5] (setting [7]); 96% (active) in assay [5] (setting [8]); 76.9% (active) in assay [5] (at 50.0 µM); 19% in assay [6] (setting [7]); 97% (active) in assay [6] (setting [8]); 89.2% (active) in assay [6] (at 50.0 µM).

Regarding `Cc1ccc(/C=C/C(=O)c2cc(CN(C)C)c(O)c(CN(C)C)c2)cc1`, the growth inhibition was 1% in assay [1] (setting [7]); 5% in assay [1] (setting [8]); 41.9% in assay [1] (at 50.0 µM); 0% in assay [2] (setting [7]); 25% in assay [2] (setting [8]); -1.25% in assay [2] (at 50.0 µM). Moreover, the growth inhibition was -1% in assay [3] (setting [7]); 11% in assay [3] (setting [8]); -9.5% in assay [3] (at 50.0 µM); 4% in assay [4] (setting [7]); -4% in assay [4] (setting [8]); 55.6% in assay [4] (at 50.0 µM). In addition, the growth inhibition in assay [5] (setting [7]) is 3%; in assay [5] (setting [8]) it was 8%; in assay [5] (at 50.0 µM), -3.35%; in assay [6] (setting [7]) it was -2%; in assay [6] (setting [8]), 23%; in assay [6] (at 50.0 µM), 1.4%.

Consider `O=C1Oc2ccccc2C1c1ccccc1` (stereo not given), for which the growth inhibition in assay [1] (setting [7]) was 16%; in assay [1] (setting [8]) it was 90% (active); in assay [1] (at 50.0 µM), 28.6%; in assay [2] (setting [7]) it was 1%; in assay [2] (setting [8]) it was 87% (active); in assay [2] (at 50.0 µM) it was 35.5%. Further, the growth inhibition is 4% in assay [3] (setting [7]); 91% (active) in assay [3] (setting [8]); -2.1% in assay [3] (at 50.0 µM); 10% in assay [4] (setting [7]); 92% (active) in assay [4] (setting [8]); 8.4% in assay [4] (at 50.0 µM). Besides, the growth inhibition is -1% in assay [5] (setting [7]); 95% (active) in assay [5] (setting [8]); 34.5% in assay [5] (at 50.0 µM); 1% in assay [6] (setting [7]); 93% (active) in assay [6] (setting [8]); 27.5% in assay [6] (at 50.0 µM).

Regarding `CN(C)c1nc(=NCc2ccccc2)ss1`, the growth inhibition in assay [1] (setting [7]) is -7%; in assay [1] (setting [8]), 46%; in assay [1] (at 50.0 µM) it was 66.9%; in assay [2] (setting [7]) it was -5%; in assay [2] (setting [8]), 38%; in assay [2] (at 50.0 µM), 54.7%. For the same compound, the growth inhibition in assay [3] (setting [7]) is 19%; in assay [3] (setting [8]), 77% (active); in assay [3] (at 50.0 µM), 72.5% (active); in assay [4] (setting [7]), 8%; in assay [4] (setting [8]), 48%; in assay [4] (at 50.0 µM), 36.6%. Moreover, the growth inhibition in assay [5] (setting [7]) is 0%; in assay [5] (setting [8]), 76% (active); in assay [5] (at 50.0 µM) it was 59%; in assay [6] (setting [7]), 5%; in assay [6] (setting [8]), 82% (active); in assay [6] (at 50.0 µM), 50.1%.

As to `COc1ccccc1C1SC(c2ccccc2)(c2ccccc2)OC1=O` (stereo not given), the growth inhibition in assay [1] (setting [7]) was -2%; in assay [1] (setting [8]) it was -9%; in assay [1] (at 50.0 µM), 84.6% (active); in assay [2] (setting [7]), -2%; in assay [2] (setting [8]) it was -4%; in assay [2] (at 50.0 µM), 50.1%. For the same compound, the growth inhibition in assay [3] (setting [7]) was 12%; in assay [3] (setting [8]) it was -2%; in assay [3] (at 50.0 µM) it was 80.2% (active); in assay [4] (setting [7]) it was -2%; in assay [4] (setting [8]) it was -7%; in assay [4] (at 50.0 µM), 84.8% (active). The growth inhibition is -1% in assay [5] (setting [7]); 16% in assay [5] (setting [8]); 85.9% (active) in assay [5] (at 50.0 µM); 0% in assay [6] (setting [7]); -6% in assay [6] (setting [8]); 80.9% (active) in assay [6] (at 50.0 µM).

Take `CC(=O)O[C@H]1CC[C@]2(C)C3=CC[C@]4(C)[C@@H](C(C)=O)CC[C@H]4[C@@]34C=C[C@]2(C1)C1C(=O)OC(=O)C14` (stereo not given in full): the growth inhibition was 2% in assay [1] (setting [7]); 2% in assay [1] (setting [8]); 58.2% in assay [1] (at 50.0 µM); 2% in assay [2] (setting [7]); 6% in assay [2] (setting [8]); 20.7% in assay [2] (at 50.0 µM). Besides, the growth inhibition was 1% in assay [3] (setting [7]); 7% in assay [3] (setting [8]); 29.4% in assay [3] (at 50.0 µM); 4% in assay [4] (setting [7]); 4% in assay [4] (setting [8]); -24% in assay [4] (at 50.0 µM). The growth inhibition is 3% in assay [5] (setting [7]); 4% in assay [5] (setting [8]); 56.9% in assay [5] (at 50.0 µM); -20% in assay [6] (setting [7]); -26% in assay [6] (setting [8]); 70.8% (active) in assay [6] (at 50.0 µM).

In the case of `Nc1ccc(S(=O)(=O)O)c2cccc(S(=O)(=O)O)c12`, the growth inhibition in assay [1] (setting [7]) was -2%; in assay [1] (setting [8]), -2%; in assay [1] (at 50.0 µM), 3.45%; in assay [2] (setting [7]), -2%; in assay [2] (setting [8]), 0%; in assay [2] (at 50.0 µM), 7.4%. In addition, the growth inhibition is -2% in assay [3] (setting [7]); 0% in assay [3] (setting [8]); 31.5% in assay [3] (at 50.0 µM); -1% in assay [4] (setting [7]); -7% in assay [4] (setting [8]); 71.9% (active) in assay [4] (at 50.0 µM). The growth inhibition in assay [5] (setting [7]) is 0%; in assay [5] (setting [8]), 2%; in assay [5] (at 50.0 µM), 27.2%; in assay [6] (setting [7]), -1%; in assay [6] (setting [8]) it was -2%; in assay [6] (at 50.0 µM) it was -12.9%.

`O=S(=O)(Nc1ccnn1-c1ccccc1)c1ccc(N=Cc2c3ccccc3nc3cc(Cl)ccc23)cc1`: the growth inhibition in assay [1] (setting [7]) is 22%; in assay [1] (setting [8]), 29%; in assay [1] (at 50.0 µM) it was 96.8% (active); in assay [2] (setting [7]), 12%; in assay [2] (setting [8]), 12%; in assay [2] (at 50.0 µM), 96.7% (active). Further, the growth inhibition in assay [3] (setting [7]) was 10%; in assay [3] (setting [8]), 7%; in assay [3] (at 50.0 µM), 96.4% (active); in assay [4] (setting [7]) it was -1%; in assay [4] (setting [8]), -1%; in assay [4] (at 50.0 µM), 68.7%. Further, the growth inhibition is 17% in assay [5] (setting [7]); 17% in assay [5] (setting [8]); 67.9% in assay [5] (at 50.0 µM); 10% in assay [6] (setting [7]); 19% in assay [6] (setting [8]); 97.5% (active) in assay [6] (at 50.0 µM).
